From PubChem BioAssay (EPA / NIEHS) come the findings set out here.

Records with an inconclusive call do not appear. Calls of active or inactive are those of the source. The calls were made as follows: active = hit-call score of the fitted dose curve at least 0.9, where 1 is the maximum; inconclusive = response in the unintended direction; inactive = score below 0.9.

A short description of experiment [1]: Tanguay_ZF_120hpf_PE_legacy: (Legacy) Oregon State University Tanguay Lab 120 Hour Post-fertilization zebrafish Assay for Pericardial Edema (AID 2283640). The method in brief: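 Scoring was binary, by brightfield microscopy at 120 hpf, and skipped where mortality occurred. Wild-type embryos were kept under sealed, foil-covered static exposure at 28C in 0.64% (vol/vol) DMSO.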

Experiment [2] in a line: Tanguay_ZF_120hpf_BRAI_legacy: (Legacy) Oregon State University Tanguay Lab 120 Hour Post-fertilization zebrafish Assay for Brain Malformation (AID 2283641). Put shortly:
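Binary brightfield scoring of brain malformation at 120 hpf in Tropical 5D larvae held under static exposure at 28C (0.64% v/v DMSO), non-mortality endpoints skipped if dead. Positive control: 5uM trimethyltin chloride; fit versus DMSO.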

A short description of experiment [3]: Tanguay_ZF_120hpf_SOMI_legacy: (Legacy) Oregon State University Tanguay Lab 120 Hour Post-fertilization zebrafish Assay for Somite Malformation (AID 2283647). The method in brief:
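Binary somite-defect scoring at 120 hpf, omitted for embryos that died, in wild-type (Tropical 5D) zebrafish with chorion removed by pronase at 4 hpf; static exposure began 6 hpf, single embryos per well, 28C, 0.64% DMSO; fitted positive versus DMSO.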

A short description of experiment [4]: Tanguay_ZF_120hpf_PFIN_legacy: (Legacy) Oregon State University Tanguay Lab 120 Hour Post-fertilization zebrafish Assay for Pectoral Fin Malformation (AID 2283648).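 Also: each larva judged yes or no for fin defect by brightfield with dead larvae skipped.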 The method in brief: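 Dechorionated Tropical 5D wild-type zebrafish embryos, one per well, statically exposed from 6 to 120 hpf at 28C with 0.64% DMSO final. Pectoral fin malformation scored present/absent by brightfield at 120 hpf; not scored in dead embryos.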

A short description of experiment [5]: Tanguay_ZF_120hpf_CFIN_legacy: (Legacy) Oregon State University Tanguay Lab 120 Hour Post-fertilization zebrafish Assay for Caudal Fin Malformation (AID 2283649). Put shortly: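 Binary brightfield scoring of caudal fin defects at 120 hpf after static, light-shielded exposure at 28C from 6 hpf. Tropical 5D embryos, chorion removed with pronase at 4 hpf, final DMSO 0.64%.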

Experiment [6] in a line: Tanguay_ZF_120hpf_PIG_legacy: (Legacy) Oregon State University Tanguay Lab 120 Hour Post-fertilization zebrafish Assay for Pigmentation Malformation (AID 2283650). Put shortly: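 Dechorionated Tropical 5D wild-type embryos, one per well from 6 hpf, statically exposed at 28C in the dark until 120 hpf, 0.64% DMSO final. Pigmentation scored present/absent by brightfield microscopy; dead embryos not scored; fitted versus DMSO.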

The nature of experiment [7]: Tanguay_ZF_120hpf_CIRC_legacy: (Legacy) Oregon State University Tanguay Lab 120 Hour Post-fertilization zebrafish Assay for Circulatory Malformation (AID 2283651). The method in brief: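 Using wild-type Tropical 5D zebrafish, we exposed dechorionated embryos from 6 to 120 hpf in embryo medium with 0.64% DMSO. Circulatory defects were scored as present or absent; 5uM trimethyltin chloride served as positive control.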

Experiment [8] is described as follows: Tanguay_ZF_120hpf_SWIM_legacy: (Legacy) Oregon State University Tanguay Lab 120 Hour Post-fertilization zebrafish Assay for Swim Bladder Malformation (AID 2283654).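 Also: swim bladder malformation in each larva scored yes or no under brightfield.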 The method in brief: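 Dechorionated wild-type Tropical 5D zebrafish embryos, one per well from 6 hpf, were statically exposed at 28C until 120 hpf in 0.64% DMSO. Swim bladder malformation scored as present/absent by brightfield microscopy; not scored in dead larvae.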

Experiment [9] is described as follows: Tanguay_ZF_120hpf_TRUN_legacy: (Legacy) Oregon State University Tanguay Lab 120 Hour Post-fertilization zebrafish Assay for Truncated Body (AID 2283655). Put shortly:
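Binary presence/absence of truncated body is recorded at 120 hpf by brightfield, with non-mortality endpoints skipped after death. Exposure is static from 6 hpf in sealed dark plates at 28C, using dechorionated wild-type zebrafish, 0.64% DMSO.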

Experiment [10] is described as follows: Tanguay_ZF_120hpf_NC_legacy: (Legacy) Oregon State University Tanguay Lab 120 Hour Post-fertilization zebrafish Assay for Notochord and Tail Malformation (AID 2283656). The method in brief:
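Dechorionated 5D zebrafish, 1/well from 6 hpf; static exposure to 120 hpf, 28C, sealed, dark; final DMSO 0.64% v/v. NC scored binary (present/absent); dead embryos not scored. Fit vs DMSO baseline, gain direction.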

The nature of experiment [11]: Tanguay_ZF_120hpf_JAW_legacy: (Legacy) Oregon State University Tanguay Lab 120 Hour Post-fertilization zebrafish Assay for Jaw Malformation (AID 2283638). The method in brief: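 Binary jaw-malformation call at 120 hpf by brightfield microscopy. Embryos (Tropical 5D strain, chorion removed at 4 hpf) were dosed statically at 6 hpf, one per well, at 28C with 0.64% DMSO. Embryos that died were not scored.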

Experiment [12] is described as follows: Tanguay_ZF_120hpf_TR_legacy: (Legacy) Oregon State University Tanguay Lab 120 Hour Post-fertilization zebrafish Assay for Touch Response (AID 2283667). Put shortly: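 Tropical 5D wild-type zebrafish embryos statically exposed to 120 hpf at 28°C, sealed and dark-covered, 0.64% DMSO final; touch response scored as present/absent by brightfield microscopy at 120 hpf. Trimethyltin chloride 5 uM positive control; dead embryos not scored.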

Experiment [13] deals with Thyroperoxidase (TPO), gene 54314. The experiment can be described thus: CCTE_Simmons_AUR_rTPO: CCTE's Amplex UltraRed Assay for Thyroperoxidase (TPO) Inhibition, Simmons Lab (AID 2283662).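 Also: potency for loss of signal meaning inhibition of peroxidase activity.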 The method in brief: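 Endpoint is decreased Amplex UltraRed fluorescence after a 30-min, 37C reaction of rat thyroid microsomes with 300 uM H2O2. Eight test concentrations (5 nM–87.5 uM final) in 0.5% DMSO, three biological replicates each.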

A short description of experiment [14]: CCTE_Simmons_CellTiterGLO_HEK293T: Viability Assessment in CCTE's Assays for Thyroperoxidase (TPO) Inhibition, Simmons Lab (AID 2283665).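 As to AC50: cells exposed to compound for 24 h before readout; actives reduce ATP signal below DMSO vehicle meaning cytotoxicity.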 The method in brief: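 Cytotoxicity counter-screen: human HEK293T cells in low-serum (1% FBS) medium receive test chemical, 5 nM to 87.5 uM final, for 24 h; ATP is quantified by luciferase luminescence.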

In the case of `COc1ccc2c(c1)c(CC(=O)O)c(C)n2C(=O)c1ccc(Cl)cc1`, the molecule was called inactive in [1], in experiment [2], in experiment [3], in experiment [4], in experiment [5] and in experiment [6]. For the same molecule, the molecule was classed as inactive in [7], in experiment [8], in experiment [9] and in [10].

For `Cc1cccc([N+](=O)[O-])c1C`, the outcome in experiment [11], in experiment [1], in [2], in experiment [4], in experiment [5] and in experiment [6] was inactive. Moreover, the outcome in experiment [7], in experiment [9], in [10] and in [12] was inactive.

A word on the AC50: it is the midpoint of the concentration-response curve, whichever way the signal moves. In the case of `Cc1ccc(C)c(O)c1C`, the call in experiment [11], in [1], in experiment [4], in [5], in [6] and in experiment [7] was inactive. For the same molecule, the call in [8], in experiment [9], in [10], in [14] and in [12] was inactive. For the same molecule, the half-maximal activity concentration (AC50) in experiment [13] is 10.5 µM (active).

`COc1ccc(S(=O)(=O)N2C(=O)[C@@](c3ccccc3OC)(N3C[C@H](O)C[C@H]3C(=O)N(C)C)c3cc(Cl)ccc32)c(OC)c1`: the molecule was classed as inactive in experiment [11], in experiment [1], in experiment [2], in experiment [4], in experiment [5] and in experiment [6]. For the same molecule, the outcome in experiment [7], in experiment [9], in experiment [10] and in experiment [12] was inactive.

As to `NC(=O)Cn1c(=O)cc(CCN2CCN(c3nccc4sccc34)CC2)c2ccc(F)cc21`, the call in experiment [11], in experiment [1], in experiment [4], in experiment [5], in experiment [7] and in [8] was inactive. Moreover, the result in experiment [9], in experiment [10] and in experiment [12] was inactive.

For `CC(=O)OCCOCCOCCOC(C)=O`, the outcome in experiment [11], in [1], in [2], in experiment [4], in [5] and in experiment [7] was inactive. The result in experiment [8], in experiment [9] and in experiment [12] was inactive.

`CCCCCCCCCCCCCCCC`: the result in experiment [11], in experiment [1], in experiment [4], in [5], in experiment [6] and in experiment [7] was inactive. Besides, the molecule was called inactive in [8], in experiment [9], in experiment [10] and in experiment [12].

As to `CCCCCCC(=O)OCC`, the result in experiment [1], in [2], in [3], in experiment [4], in [6] and in [7] was inactive. For the same molecule, the outcome in experiment [8], in [9] and in experiment [10] was inactive.

On to `FC(F)(F)C(F)(F)C(F)(F)C(F)(F)C(F)(F)C(F)(F)CCI`, for which the call in experiment [11], in [1], in [2], in experiment [4], in [5] and in experiment [7] was inactive. The molecule was classed as inactive in [8], in experiment [9] and in experiment [12].

Regarding `COc1cc(S(=O)(=O)O)c(C)cc1N=Nc1c(O)ccc2cc(S(=O)(=O)O)ccc12`, the outcome in experiment [11], in experiment [1], in [2], in experiment [5], in experiment [6] and in [8] was inactive. Further, the outcome in [9], in experiment [10] and in experiment [12] was inactive. Further, the AC50 was 23.3 µM (active) in experiment [13] and 13.4 µM (active) in experiment [14].

As to `COCCOCCOC`, the call in [1], in experiment [2], in experiment [3], in experiment [4], in experiment [5] and in experiment [6] was inactive. Moreover, the result in experiment [7], in [8], in experiment [9], in experiment [10] and in experiment [12] was inactive.

As for `CCCCCCCCCCCCCCCCCC(=O)O`, the result in experiment [11], in experiment [1], in experiment [2], in experiment [4], in experiment [5] and in experiment [6] was inactive. Also, the outcome in experiment [8], in [9] and in [12] was inactive.
